This passage reports composite z-score results from PubChem BioAssay.

The experiment relates to PRMT1 (protein arginine N-methyltransferase 1). In words: small molecules binding arginine methyltransferase PRMT1 – biochemical, small-molecule microarray, 635 nm fluorescence, primary screen (AID 1088).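 Further: binding of Prmt1 protein to compounds spotted on small-molecule microarray slides.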 Particulars: higher = more signal.
In the case of `CC(C)CN1CCc2nc(-c3ccccc3)c3c(c2C1)CO[C@@H](C)C3`, the composite z-score was 1.42.

`COCC#Cc1ccc([C@@H]2N[C@H](C(=O)O)CC[C@H]2C)cc1` had a composite z-score of 0.13.

As to `C[C@@H](c1ccccc1)N1C(=O)[C@H]2[C@H]3[C@H](O)[C@H](O)CC(=NOC[C@@H](O)COCc4ccco4)[C@H]3CC[C@H]2C1=O`, the composite z-score is 0.559.

`CCOC(=O)[C@H](CC(C)C)NC(=O)CCC1CC(OC(=O)NCc2ccc3c(c2)OCO3)CC2(CCCC(COC(=O)NCCc3ccc(Cl)cc3)O2)O1` (stereo partly specified) yielded a composite z-score of 1.3.

As for `C#CCCCON=C1C[C@@H](O)[C@@H](O)[C@@H]2[C@@H]3C(=O)N(C4CCCCC4)C(=O)[C@@H]3CC[C@@H]12`, the composite z-score came out at 0.335.

`CC(C)=CCCC(C)=CCON=C1C[C@@H](O)[C@@H](O)[C@@H]2[C@@H]3C(=O)N(c4cccc(Oc5ccccc5)c4)C(=O)[C@@H]3CC[C@H]12` displayed a composite z-score of 1.04.

Consider `COc1ccc(O[C@H]2C=C[C@@H](C#Cc3ccccc3)O[C@@H]2CO)cc1`, for which the composite z-score worked out at 0.718.

Consider `CCCNC(=O)OC[C@H]1O[C@H](CCON=C[C@@H](NS(=O)(=O)c2ccc(C)cc2)[C@H](C)C=CCC(=O)OC)C=C[C@@H]1Oc1ccc(OC)cc1`, for which the composite z-score is 0.409.

In turn, `COC(=O)[C@H](C)NC(=O)CCC1CC(OC(=O)NCc2cccc3ccccc23)CC2(CCCC(COC(=O)NCCCN3CCCC3=O)O2)O1` (stereo partly specified) had a composite z-score of 1.58.

Molecule `COC(=O)[C@H](C)NC(=O)CCC1CC(OC(=O)NCCc2ccc(F)cc2)CC2(CCCC(COC(=O)NCC3CCCCC3)O2)O1` (stereo partly specified) gave a composite z-score of 1.49.

Take `COC(=O)[C@H](C)NC(=O)CCC1CC(OC(=O)NCc2ccc3c(c2)OCO3)CC2(CCCC(COC(=O)NCCc3ccc(Cl)cc3)O2)O1` (stereo partly specified): the composite z-score is 0.898.

Molecule `COc1ccc(COC(=O)NN=C2C[C@@H](O)[C@@H](O)[C@@H]3[C@@H]4C(=O)N([C@@H](C)c5ccccc5)C(=O)[C@@H]4CC[C@@H]23)cc1` registered a composite z-score of -0.0948.

`COc1ccc(O[C@H]2C=C[C@@H](c3ccccc3)O[C@@H]2COC(=O)CCC(C)=NOC[C@@H](O)COCc2ccco2)cc1` registered a composite z-score of -1.02.

For the molecule `CCN1C(=O)[C@H]2[C@H]3[C@H](O)[C@H](O)CC(=NOCC(C)C)[C@H]3CC[C@H]2C1=O`, the composite z-score was -0.332.

As for `CC(=O)OC[C@H]1O[C@H](C#CCC2CCCCC2)C=C[C@@H]1OC(C)=O`, the composite z-score came out at 1.18.

On to `CCN1C(=O)[C@H]2[C@H]3[C@H](O)[C@H](O)CC(=NOC[C@@H](O)[C@H]4O[C@@H]5OC(C)(C)O[C@@H]5[C@H]4O)[C@@H]3CC[C@H]2C1=O`, for which the composite z-score is -0.556.

For the molecule `C[C@@H]1CC[C@@H](C(=O)O)N[C@H]1c1cccc(N2CCOCC2)c1`, the composite z-score was -0.618.

As for `CCOC(=O)NN=C1C[C@@H](O)[C@@H](O)[C@@H]2[C@@H]3C(=O)N(c4ccc(F)cc4F)C(=O)[C@@H]3CC[C@H]12`, the composite z-score was -0.334.

On to `CCC1=NOC(CCC2CC(OC(=O)NCc3cccc4c3OCO4)CC3(CCCC(COC(=O)NCCc4ccc(Cl)cc4)O3)O2)C1` (stereo unspecified), for which the composite z-score worked out at 0.616.

`CCOC(=O)CCN1C(=O)[C@H]2[C@H]3[C@H](O)[C@H](O)CC(=NO[C@@H]4O[C@H](CO)[C@@H](O)[C@H](O)[C@H]4O)[C@@H]3CC[C@H]2C1=O` showed a composite z-score of 1.52.

Consider `CCOC(=O)[C@H](CC(C)C)NC(=O)CCC1CC(OC(=O)NCc2ccc3c(c2)OCO3)CC2(CCCC(COC(=O)NCc3ccccc3)O2)O1` (stereo partly specified), for which the composite z-score came to 0.974.

Turning to `CC(C)C(=O)N[C@H]1CCCN1C(=O)C=Cc1ccccc1`, the composite z-score came out at 0.876.

`COC(=O)[C@H](C)NC(=O)CCC1CC(OC(=O)NCc2cccc3ccccc23)CC2(CCCC(COC(=O)NCc3ccccc3)O2)O1` (stereo partly specified): the composite z-score is 1.29.

`CCOC(=O)[C@H](CC(C)C)NC(=O)CCC1CC(OC(=O)NCCc2ccc(F)cc2)CC2(CCCC(COC(=O)NCc3cccc4ccccc34)O2)O1` (stereo partly specified) returned a composite z-score of 0.733.

Consider `COC(=O)CC=C[C@@H](C)[C@@H](C=NOC(C)CN1CCCCc2nc(C)c(C)cc21)OC` (stereo partly specified), for which the composite z-score is 1.24.

In turn, `CCN1C(=O)[C@H]2[C@H]3[C@H](O)[C@H](O)CC(=NOC[C@@H](O)COCc4ccco4)[C@H]3CC[C@H]2C1=O` showed a composite z-score of 1.21.

`COCCNC(=O)OCC1CCCC2(CC(OC(=O)NCc3cccc4ccccc34)CC(CCC(=O)N[C@@H](C)C(=O)OC)O2)O1` (stereo partly specified) gave a composite z-score of 1.55.

The molecule `CC(=O)OC[C@H]1O[C@@H](ON=C(C)CCN2CCCCc3nc(C)c(C)cc32)[C@H](OC(C)=O)[C@@H](OC(C)=O)[C@@H]1OC(C)=O` showed a composite z-score of 1.53.

Molecule `O=C1C=C[C@@H](O)[C@@H]2[C@@H]3C(=O)N(c4cccc(Oc5ccccc5)c4)C(=O)[C@@H]3CC[C@@H]12` showed a composite z-score of 0.491.

For `CCOC(=O)[C@H](CC(C)C)NC(=O)CCC1CC(OC(=O)NCCc2ccc(F)cc2)CC2(CCCC(COC(=O)NCCOC)O2)O1` (stereo partly specified), the composite z-score was determined as 1.41.

Molecule `CCN1C(=O)[C@H]2[C@H]3[C@H](O)[C@H](O)CC(=NOC(C)CN4CCCc5nc(C)c(C)cc54)[C@@H]3CC[C@H]2C1=O` (stereo partly specified) yielded a composite z-score of 1.46.

In turn, `CC(C)=CCCC(C)=CCON=C1[C@H]2CCn3c(=O)n(-c4ccccc4)c(=O)n3[C@H]2[C@H](O)[C@@H]2O[C@H]12` showed a composite z-score of 1.56.

In turn, `O=C1C=C[C@@H](O)[C@@H]2[C@@H]3C(=O)N(Cc4ccccc4)C(=O)[C@@H]3CC[C@@H]12` showed a composite z-score of -0.136.

Turning to `CCCCOC(OCCCC)C(O)CSc1ccc2ccccc2c1` (stereo unspecified), the composite z-score came to 0.642.

For `CC[C@@H](c1ccccc1)n1c(=O)n2n(c1=O)[C@H]1[C@H](O)[C@@H]3O[C@@H]3C(=NOCc3ccccc3)[C@H]1CC2`, the composite z-score is -0.454.

The molecule `CC(CCN1CCCc2nc(C)c(C)cc21)=NOC[C@@H](C)[C@H](OCc1ccccc1)C(C)C` displayed a composite z-score of -0.0185.
